Sfp inh: Sfp phosphopantetheinyl transferase inhibition; Q9F4F7; AID 1490; 310,000 tested, 3.5% active; Biochemical Sfp PPTase activity, qHTS; Potency, µM, actives largely listed as inhibitors;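 further: the enzyme is Sfp with the accession as filed and its product quenches rhodamine fluorescence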
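After 15 min at room temperature with compound, 15 nM Sfp received 5 uM rhodamine-CoA plus 12.5 uM BHQ-2-ybbR (50 mM Hepes pH 7.6, 10 mM MgCl2). Rate came from the fluorescence difference over 30 min, ex 525/em 598 nm.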
Giardia killer: kills Giardia lamblia; Giardia lamblia trophozoite viability; activity change, % at 7.66 µM, hits read low; 340,000 tested, 0.15% active; AID 540267; in the data active means activity change below about -80%; inconclusive means between about -30% and that limit;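 further: parasites exposed to compound for two days anaerobically before the ATP read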
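ATP-content bioluminescence gauges trophozoite survival. Cells (100/well) receive compound and incubate anaerobically for 48 hrs at 37 deg C; detection reagent follows for 15-30 min at room temperature.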
Coupling enz: counter-screen for Giardia aldolase inhibitors: coupling enzyme system. coupling enzyme system counterscreen, AmpLite Red fluorescence. activity change, negative = inhibition, % at 58.2 µM, hits read low. 290,000 tested, 0.67% active; in the data active means activity change below about -30%
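Counterscreen of the coupled detection system alone, without aldolase: glyceraldehyde-3-phosphate coupling enzymes plus AmpLite Red readout. Compounds at 57.5 uM final, 10 min RT preincubation, 20 min RT reaction, fluorescence 525/598 nm.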
ELG1 repair inh: ELG1-dependent DNA repair inhibition; HEK293T ELG1-luciferase reporter, luminescence, 16 h; DNA damage induced by 5-fluorouridine; Potency, µM (doses to about 46.1 µM), hits mostly inhibitors; 330,000 tested, 2.3% active; AID 504467; further: nearly all actives have a fitted effect of over 55% in size
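Luminescence from the luciferase reporter, measured 30 min after ONE-Glo reagent at room temperature, was the read-out. Beforehand, 2,000 cells per well were exposed for 16 hr at 37 °C to 5-fluorouridine together with compound or vehicle.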
Each line names hits and unclear results; the compound was inactive in the other large screens. In the library only some 5.5% were active in any assay of this set; here they are far more common. Unless noted, the call rests on the fitted dose curve; in most records, active means well fitted curve in the direction sought with a large enough effect; inconclusive means small, poorly fitted or top-dose-only effect, or another doubt; inactive means no such curve, though single readings can be large; an effect the other way counts as inactive or inconclusive.

O=C(OCC(=O)N1CCN(c2ccc(F)cc2)CC1)c1cnc2ccccc2n1	ELG1 repair inh inconclusive (no result: Sfp inh, Coupling enz)
Cc1cccc(N2CCN(C(=O)c3ccc(CS(=O)(=O)c4ccccc4C)o3)CC2C)c1 (stereo not given)	ELG1 repair inh 9.2µM
O=C(C1CCC1)N1CCc2cc(S(=O)(=O)N3CCN(c4ccccn4)CC3)ccc21	ELG1 repair inh 18.4µM
CC(=O)N1N=C(c2ccco2)CC1c1cccs1 (stereo not given)	Sfp inh inconclusive
Cc1c(C)c2c(OCC(=O)NCc3ccccn3)cc3c(c2oc1=O)CCC(C)(C)O3	ELG1 repair inh inconclusive
COc1ccccc1NS(=O)(=O)c1ccc2nc(CCl)[nH]c2c1	ELG1 repair inh inconclusive
CCN(CC)C(=O)CSc1nc2c(sc(=S)n2-c2ccccc2)c(=O)n1Cc1ccco1	Sfp inh 39.8µM, ELG1 repair inh 23.1µM
CN1c2ccc(Cl)cc2C(=O)NC1c1ccc([N+](=O)[O-])s1 (stereo not given)	Giardia killer inconclusive, ELG1 repair inh 21µM
CCCC(c1nnnn1CC1CCCO1)N1CCN(c2nc3ccccc3s2)CC1 (stereo not given)	ELG1 repair inh 23µM
CCc1ccc(N2CCN(S(=O)(=O)CC34CCC(CC3=O)C4(C)C)CC2)cc1 (stereo not given)	none
Oc1ccc(/C=N/Nc2cc(N3CCCC3)nc(N3CCCC3)n2)cc1	Coupling enz -44
Cc1csc(CN(C)C(=O)C2CCC(=O)N(CCN(C)C)C2)n1 (stereo not given)	Giardia killer inconclusive (no result: Coupling enz)
Oc1ccc(NCc2ccccc2OCc2ccccc2F)cc1	Sfp inh inconclusive, Coupling enz -52, ELG1 repair inh inconclusive
OC1(c2ccc(OC(F)F)cc2)CSC(=Nc2cccnc2)N1Cc1ccco1 (stereo not given)	ELG1 repair inh 18µM
COc1ccccc1C(=O)NC(=S)Nc1ccc(N2CCN(C(=O)c3ccco3)CC2)cc1	ELG1 repair inh 13µM (no result: Coupling enz)
CC(C)(C)NC(=O)C(=O)NN=C1CCCCCCCCCCC1	Sfp inh 79µM
Nc1ccc(S(=O)(=O)Nc2nccc(/C=C/c3ccc([N+](=O)[O-])cc3)n2)cc1	ELG1 repair inh inconclusive
COc1cc(/C=C2\C(=N)N3N=C(C)SC3=NC2=O)cc(Cl)c1OCCOc1ccc(NC(C)=O)cc1	none
CN(C)S(=O)(=O)c1cccc(C(=O)N2CCc3ccccc32)c1	none
COc1ccc(Oc2ncc3nc(-c4ccc(OC)cc4)c(=O)n(C)c3n2)cc1	none (no result: Giardia killer, ELG1 repair inh)
CCCc1c(C(=O)OCC)sc(N)c1C#N	Sfp inh 63µM
O=C(Nc1c(Cl)ccc2nsnc12)c1ccc([N+](=O)[O-])o1	Giardia killer -87, ELG1 repair inh inconclusive
Oc1ccc(/C=N/n2c(COc3ccccc3)n[nH]c2=S)c(O)c1	Sfp inh 56µM
COCc1cc(C)nc2sc(C(=O)N3CCCCC3)c(N)c12	Sfp inh 79µM
CCCOc1ccccc1C(=O)N1CCCCC1CCN1CCCCC1 (stereo not given)	none (no result: Sfp inh, Coupling enz, ELG1 repair inh)
NNc1nc2ccccc2c(=O)n1Cc1ccccc1	Sfp inh 20µM, ELG1 repair inh inconclusive
CCOC(=O)C(CCc1ccccc1)NC(C)C(=O)N1Cc2ccccc2CC1C(=O)O (stereo not given)	none (no result: Giardia killer, ELG1 repair inh)
NNC(=S)NCc1ccco1	Sfp inh 40µM
Cc1ccc(N2C(=O)C3C4C=CC(CNC(=S)N5CCN(c6ccccn6)CC5)(O4)C3C2=O)cc1 (stereo not given)	Sfp inh 28µM
Cc1csc(C(C#N)C(=O)c2cc3ccccc3o2)n1 (stereo not given)	Sfp inh 50µM, Giardia killer inconclusive, ELG1 repair inh inconclusive
CS(=O)(=O)N1CCN(c2nc(-c3cccs3)nc3ccccc23)CC1	none (no result: Sfp inh, Coupling enz, ELG1 repair inh)
C[C@H]1C(=O)N(S(=O)(=O)c2ccc([N+](=O)[O-])cc2)[C@H]1c1ccc(F)cc1	none (no result: ELG1 repair inh)
COc1cc(OC)c(-n2cc(-c3ccc(OC)c(OC)c3)[nH]c2=S)cc1Cl	none
CC1=NNC(=O)/C1=C\c1cn(-c2ccccc2)nc1-c1ccc(Cl)cc1	ELG1 repair inh 9.2µM
COc1ccc(N(C)S(=O)(=O)c2cccc(C(=O)Nc3nc(C)cs3)c2)cc1	ELG1 repair inh inconclusive (no result: Sfp inh, Coupling enz)
Cc1ccc(OCC(=O)OCC(=O)NC2CC2)cc1C	none (no result: Sfp inh, Coupling enz)
COc1cccc(-c2ccc3ncnc(NCc4cccs4)c3c2)c1	ELG1 repair inh 15µM
CCCc1ccc(/C=C2\C(=O)c3ccccc3C(O)=C2C(=O)OCC)cc1	Sfp inh 2.82µM, Coupling enz -37.2, ELG1 repair inh inconclusive (no result: Giardia killer)
COC(=O)N1CCC2(CC1)CCN(c1ncccn1)CC2	none (no result: Giardia killer, ELG1 repair inh)
COc1ccccc1NC(=O)Cn1nnc2sc3c(c2c1=O)CC(C)(C)OC3	ELG1 repair inh 21µM
Cc1ccc(C)c(N2CCN(C(=O)Nc3ccc4c(c3)N(C)C(=O)CS4)CC2)c1	ELG1 repair inh 6.51µM
O=C(Nc1ccc(Cl)c(-c2nc3ccccc3[nH]2)c1)c1ccc2c(c1)OCO2	ELG1 repair inh 21µM
Cc1cc(-c2nn3c(-c4ccccc4)nnc3s2)c2ccccc2n1	Sfp inh inconclusive
COc1cccc2ccc(/C=C/c3ccc4c(c3)OCO4)nc12	none (no result: Sfp inh, Coupling enz, ELG1 repair inh)
O=C(Nc1ccccn1)c1nc(-c2ccccc2)n(-c2ccccc2)n1	ELG1 repair inh inconclusive
CCCn1c(SCC(=O)Nc2cc(S(=O)(=O)N3CCCCC3)ccc2C)n[nH]c1=O	none (no result: Sfp inh, Coupling enz)
Cc1ccc(NC(=O)CCCC(=O)O)c(-c2nc3ccccc3[nH]c2=O)c1	none
Cn1cccc1C(=O)N1CCC2(CCCN(c3ccccn3)C2)CC1	none (no result: Giardia killer, ELG1 repair inh)
Cc1ncc2c(c1O)COP(=O)(O)OC2	none (no result: Giardia killer, ELG1 repair inh)
O=C(NCCN1CCOCC1)c1ccc2c(c1)N(Cc1ccccc1F)C(=O)c1ccccc1S2	none
Cn1c(=O)c2c(ncn2CC(=O)N/N=C/C=C/c2ccco2)n(C)c1=O	Sfp inh 14µM
CCCSc1oc(-c2ccco2)nc1S(=O)(=O)c1ccccc1	Sfp inh inconclusive, Coupling enz -36
CC(=O)c1ccc(-c2ccc(/C=C(/Sc3n[nH]c(C)n3)C(=O)O)o2)cc1	Sfp inh 10µM, Giardia killer inconclusive
C/C(=N\NC(=O)c1c(Cl)cnn1C)c1cccnc1	ELG1 repair inh inconclusive
Cc1nc2cncnc2n(Cc2ccccc2)c1=O	none (no result: Giardia killer, ELG1 repair inh)
C[n+]1cccc2cccc([O-])c21	Coupling enz -45, ELG1 repair inh inconclusive
Cc1csc(NC(=O)c2ccc(S(=O)(=O)N3CCCC3)cc2)n1	none
Cc1cccc(N2CC(C(=O)Nc3ccccc3N3CCOCC3)CC2=O)c1C (stereo not given)	none (no result: Sfp inh, Coupling enz)
O=C(O)c1ccc2c(c1)[C@@H]1C=CC[C@@H]1[C@H](c1ccccn1)N2	none (no result: Sfp inh, Coupling enz, ELG1 repair inh)
CCOC(=O)C1(Nc2nccs2)Sc2ccccc2NC1=O (stereo not given)	ELG1 repair inh 7.3µM
COc1c([N+](=O)[O-])c(=O)n(-c2ccccc2)c2ccccc12	Sfp inh 18µM
COc1ccc2[nH]c(=O)c(CNc3ccccc3C)cc2c1	Sfp inh 22µM, ELG1 repair inh inconclusive
CN1C(=O)CSc2ccc(NC(=O)N3CCN(c4ccccn4)CC3)cc21	ELG1 repair inh inconclusive

From PubChem BioAssay
